Assay outcomes (PubChem)
Only some compounds are listed: those with a hit (about 4.6% of all), similar ones and a draw of the others.
Tau FP inhib = blocks human tau fibril formation measured by polarization. P10636. K18 P301L tau heparin fibrillization, Alexa594 FP, 6 h. Potency, µM (top dose mostly 57.7 µM), inactives show at the highest dose activity, negative = inhibition, actives largely listed as inhibitors. 0.39% of 280,000 active; also: potency is read from the fitted curve at half-maximal effect; nearly all actives have a fitted effect of over 55% in size
Target sequence (P10636 561-689 P618L limits assumed): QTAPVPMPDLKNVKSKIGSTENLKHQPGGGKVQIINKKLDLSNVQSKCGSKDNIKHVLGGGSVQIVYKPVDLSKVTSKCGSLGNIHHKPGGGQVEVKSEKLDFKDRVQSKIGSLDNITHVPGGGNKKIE
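Compound effects on tau fibrillization are measured by Alexa 594 fluorescence polarization (ex 555, em 632 nm). K18 P301L tau is used at 15 uM with 0.24 uM labeled tracer, and 20 uM heparin induces aggregation over 6 hr at 37 C.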
TexasRed fluor = counter-screen for TRb-SRC2 inhibitors: fluorescence interference; TRb/SRC2 Texas Red total fluorescence interference; AID 1479; 0.29% of 280,000 active; Potency, µM (top dose mostly 106 µM), for the others: at the highest dose fluorescence change, negative = quenching; active = well fitted curve in either direction with a large enough effect; inconclusive = small, poorly fitted or top-dose-only effect; also: potency is read from the fitted curve at half-maximal effect
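Flags fluorescent or light-absorbing compounds by total fluorescence, S + 2P, at 555 nm excitation and 632 nm emission. Mixture: 20 nM Texas Red SRC2 peptide, 0.6 uM human TRb LBD, 1 uM T3, 5% DMSO; compound exposure 5 h at ambient temperature.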
PNC assembly inh = blocks assembly of the perinucleolar compartment. PC3M PTB-GFP, PNC prevalence imaging, 16 h; active compounds read low. activity change (PNC), negative = inhibition, % at 10 µM. 3.1% of 140,000 active. AID 2417;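 active = readout at or below -70, meaning at least 70% loss of cells showing the perinucleolar compartment, a nuclear body marking cancer cells; inconclusive = readout between -30 and a set limit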;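 also: plate controls were DMSO wells for no effect and camptothecin positive control wells for full effect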
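Read-out is percentage of cells bearing a perinucleolar compartment, from automated 20x imaging of fixed, Hoechst-stained PC3M PTB-GFP cells. Cells were seeded 4 h, then exposed 16 h to compound (23 nl of library stock) in duplicate plates.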
Tau fluor cs = counter-screen for tau fibril formation inhibitors. AID 1463. 0.93% of 280,000 active. Potency, µM (titrated, usually from 57.7 µM), without a hit: at the top dose activity change, negative = decrease. tau K18 P301L Alexa594 fluorescence, heparin fibrillization; also: potency is read from the fitted curve at half-maximal effect; nearly all actives have a fitted effect of over 55% in size
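Human tau K18 P301L (15 uM unlabeled, 0.24 uM Alexa 594-labeled) in 100 mM sodium acetate pH 7 with 20 uM heparin, 6 hr at 37 C. ThT 30 uM added, 1 hr ambient; Alexa 594 FP and total fluorescence read at 555/632 nm.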
TRb-SRC2 inh = inhibitors of human thyroid hormone receptor beta-SRC2 interaction; 0.065% of 280,000 active; P10828; Potency, µM (highest dose often 106 µM), for the others: at the top dose activity change, negative = inhibition, actives largely listed as inhibitors; AID 1469; TRbeta-SRC2 peptide binding, fluorescence polarization; receptor liganded with 1 µM T3;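 also: potency is read from the fitted curve at half-maximal effect; plate controls were bound peptide for no effect and peptide without receptor for full effect; nearly all actives have a fitted effect of over 50% in size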
Target sequence (P10828 whole entry, looked up): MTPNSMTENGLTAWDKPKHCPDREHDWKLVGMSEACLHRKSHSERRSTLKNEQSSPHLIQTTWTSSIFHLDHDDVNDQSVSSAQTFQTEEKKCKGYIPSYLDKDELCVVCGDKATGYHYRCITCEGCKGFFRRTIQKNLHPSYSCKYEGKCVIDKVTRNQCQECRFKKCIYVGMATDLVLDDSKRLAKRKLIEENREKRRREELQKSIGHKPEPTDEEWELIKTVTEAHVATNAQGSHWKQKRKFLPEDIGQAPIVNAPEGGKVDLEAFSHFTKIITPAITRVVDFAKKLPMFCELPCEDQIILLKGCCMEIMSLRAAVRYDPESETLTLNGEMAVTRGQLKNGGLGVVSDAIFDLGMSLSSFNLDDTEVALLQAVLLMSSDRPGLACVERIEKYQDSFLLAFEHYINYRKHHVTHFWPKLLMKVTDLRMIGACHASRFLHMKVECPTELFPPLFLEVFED
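TRb LBD 0.6 uM + Texas Red SRC2 peptide 20 nM, 1 uM T3, Tris buffer w/ 5% DMSO; compound pinned, 5 h RT; FP read ex 555/em 632; normalized to unbound and bound controls.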
Tau fibril ThT = blocks human tau fibril formation measured by thioflavin T. AID 1460. Potency, µM (titrated, usually from 57.4 µM), inactives show at the highest dose activity, negative = inhibition, usual class: inhibitors. 2.1% of 270,000 active. P10636. recombinant tau K18 P301L, heparin-induced fibrillization, ThT fluorescence; also: potency is read from the fitted curve at half-maximal effect; nearly all actives have a fitted effect of over 55% in size
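Using a mix of unlabeled (15 uM) and Alexa 594-labeled (0.24 uM) tau K18 P301L, heparin-triggered fibrillization over 6 hr at 37 C was scored by ThT fluorescence.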
Numbers without * were called inactive; ? = inconclusive; / = not tested or not shown; [ ] = another dose, or the depositor's remark. Unless noted, calls follow the shape of the dose curve; as a rule, active = well fitted curve in the direction sought with a large enough effect; inconclusive = small, poorly fitted or top-dose-only effect, or another doubt; inactive = no such curve, though single readings can be large; an effect the other way counts as inactive or inconclusive. Unless noted, % is scaled to controls: 0 for no effect and ±100 for the full control effect.

SMILES	Tau FP inhib	TexasRed fluor	PNC assembly inh	Tau fluor cs	TRb-SRC2 inh	Tau fibril ThT
COc1ccc(CN2CCCC(C(=O)N3CCCC3)C2)cc1 (stereo not given)	-10%	1%	54	-3%	-5%	-2%
COc1ccc(Cl)cc1NS(=O)(=O)c1ccc(OC)c(OC)c1	-12%	-6%	1	-1%	-3%	5%
Cc1ccc(C#N)c(=O)n1CC(=O)Nc1ccccc1C(F)(F)F	-8%	-3%	/	-12%	2%	-5%
Cc1cc(/C=C2/C(=O)N(C)C(=S)N2C)c(C)n1C1CC1	-11%	2%	62	-17%	5%	?
O=S(=O)(c1ccc(Cl)s1)N1CCC(Cc2ccccc2)CC1	1%	-1%	?	-19%	2%	-6%
Nc1nc(-c2ccccc2)c(N=Nc2cccc3ccccc23)s1	18µM*	-6%	33	3.2µM*[quencher]	8%	2.8µM*
NSc1nc(N)c2nc(-c3ccccc3)c(-c3ccccc3)nc2n1	?	-3%	/	-19%	-6%	16µM*
CCC(=O)c1ccccc1OCCN1CCN(Cc2ccccc2)CC1	-2%	-3%	/	0%	3%	-9%
CCn1c2ccccc2c2cc(NC(=O)COC(=O)c3cc(Cl)c(N)cc3OC)ccc21	4%	-8%	/	10µM*[quencher]	-5%	?
CCn1c(C)nc2cc(C(=O)N/N=C/c3ccc(O)c(O)c3O)ccc21	7.9µM*	?	/	?	-6%	3.2µM*
Cc1nnn(C23CC4CC(CC(C(=O)NN)(C4)C2)C3)n1	-3%	-1%	-114*	-6%	5%	-9%
Cc1oc2cc(O)cc(C)c2c(=O)c1-c1cnn(-c2ccccc2)c1	?	1%	-115*	?	1%	?
O=C1CC(=O)N(Cc2cccs2)C(=O)N1	?	4%	-3	-17%	-25%	20µM*
O=c1n(-c2ccccc2)c(=O)n2n1CCCC2	-3%	3%	-120*	3%	-10%	0%
CCCc1cc(N2CCN(C(=O)c3ccco3)CC2)n2c(nc3ccccc32)c1C#N	1%	0%	-14	-9%	8%	-17%
COc1ccc(NC(=O)CN(C)S(=O)(=O)c2cccs2)cc1	-9%	-2%	20	-12%	-12%	-14%
NS(=O)(=O)c1ccc(NC(=S)NCc2cccc(Cl)c2)cc1	?	-1%	-24	-21%	4%	-3%
CCOc1ccc(N2C(=O)c3cccnc3C2=O)cc1	0%	0%	-3	-2%	5%	-2%
CCCC1(c2ccccc2)NC(=O)N(CC(=O)Nc2cc(S(=O)(=O)N3CCOCC3)ccc2Cl)C1=O (stereo not given)	5%	-3%	/	-6%	4%	-2%
COc1cccc(Nc2nc(-c3sc(NC(=O)c4ccco4)nc3C)cs2)c1	?	3%	33	?	10%	10µM*
COc1ccc(-c2ccc(OC)c(C3C4C=CCCC4(C)C(=O)N3Cc3ccccc3)c2)cc1 (stereo not given)	/	0%	/	/	-2%	/
O=C(/C=C/c1ccco1)NC(=S)Nc1ccccc1O	-20%	-1%	/	?	1%	22µM*
Cc1ccc(-c2cc(C(F)F)n3ncc(C(=O)N4CCN5CCCC5C4)c3n2)cc1 (stereo not given)	-5%	-4%	-4	6%	1%	-10%
CSc1cccc(Nc2cc(C(=O)NCCCN(C)c3ccccc3)c3ccccc3n2)c1	-7%	-1%	/	2.8µM*[quencher]	2%	-7%
CCOC(=O)c1[nH]c2ccc(F)cc2c1NC(=O)c1cc(OC)c(OC)c(OC)c1	?	-2%	-28	?	-8%	-10%
SMILES	Tau FP inhib	TexasRed fluor	PNC assembly inh	Tau fluor cs	TRb-SRC2 inh	Tau fibril ThT
Cc1csc2ncnc(NNC(=O)c3ccc(Cl)cc3)c12	2%	-3%	/	-1%	-2%	6%
CC1=NN(c2ccccc2)C(=O)/C1=C\c1cn(C)c2ccccc12	?	0%	/	?	5%	7.1µM*
CCCCn1c(N)c(-c2nc3ccccc3s2)c2c([N+](=O)[O-])nn(CC)c(=O)c21	15%	-2%	20	?	1%	?
COc1cccc(-c2cc(=O)c3cc(NC(=O)c4cccnc4)ccc3[nH]2)c1	7%[81.3 µM]	-4%	/	-3%[81.3 µM]	2%	-19%[81.4 µM]
CCC(C)NC(=O)c1ccccc1NS(=O)(=O)c1ccc(OC)c(OC)c1 (stereo not given)	3%	2%	9	2%	3%	-2%
CN(C)/C=C1/C(=O)N(c2ccc([N+](=O)[O-])cc2)N=C1c1ccccc1	-11%	-11%	?	?	8%	22µM*
COc1cc(S(=O)(=O)N2CCN(Cc3ccc4c(c3)OCO4)CC2)c(C)cc1C	9%	1%	-119*	-16%	4%	-16%
C=CC[n+]1c(/C=C2\C=Cc3cc(C)ccc3N2CC)ccc2ccccc21	-2%	-1%	/	14µM*[fluorescent]	5%	3.5µM*
O=C(O)CC(C(=O)OCCOc1ccccc1)N1CCOCC1 (stereo not given)	4%	0%	-9	-2%	-4%	-8%
Cc1cc(C)cc(OCCSc2nc3ccc(NC(=O)c4cccs4)cc3s2)c1	7.1µM*	-20%	/	?	10%	7%
COCc1c(C(=O)OC/C(O)=C(\C#N)c2nc3ccccc3[nH]2)oc2ccccc12	-1%	2%	/	-8%	-7%	-8%
Cc1[nH]c2ccccc2c1/C=N/Nc1nc(N2CCCCC2)nc(N2CCCCC2)n1	?	-3%	44	10µM*[quencher]	4%	?
O=C(CSc1cccc2cccnc12)N/N=C/c1ccc(O)cc1	0%	-1%	/	-7%	-4%	?
C=CCOc1c2ccc(C(=O)NCc3ccc(OC)cc3)cc2nn1C	5%	-2%	-109*	-15%	12%	-10%
COC(=O)CCC(=O)Oc1ccc(OC(=O)CCC(=O)OC)cc1	-7%	-5%	-113*	-14%	-10%	?
CN1/C(=C/C2CC(=O)N(c3ccc([N+](=O)[O-])cc3)C2=O)C(C)(C)c2ccccc21 (stereo not given)	-1%	-2%	?	?	1%	14µM*
Cc1csc2nc(-c3cccc(NC(=O)c4c(F)cccc4F)c3)cn12	-15%	-2%	/	?	0%	-16%
CCNC(=S)Nc1ccc(C)c(S(=O)(=O)Nc2ccccc2OC)c1	-12%	-7%	/	-24%	7%	-2%
COc1ccc(-n2nc([N+](=O)[O-])c(=NCCC3=CCCCC3)n2O)cc1	15%	-1%	/	?	0%	7.9µM*
C/C=C(/C)C(=O)O[C@@H]1c2c(ccc3ccc(=O)oc23)OC(C)(C)[C@@H]1OC(=O)/C(C)=C\C	7%	-1%	35	-22%	0%	-9%
COC(=O)C(CC(C)C)NC(=O)/C=C/c1ccc(Cl)cc1 (stereo not given)	0%	0%	/	-4%	-4%	-3%
Cn1c(=O)c2ncn(CC(=O)NC3CCCCCC3)c2n(C)c1=O	5%	1%	?	1%	0%	-7%
